# Source: the supplement of paper PMC8728848
# This excerpt belongs to a sample that is enriched for the strongest signals.
# Tests used:
# Assay in all cases: glycan array binding signal (z-score within array); higher = stronger binding
# Details in all cases: glycan notation: IUPAC condensed, linker removed
# Fuc(a1-2)Gal = molecular target: Fuc(a1-2)Gal
# Method in brief: (§1)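 Negative Z-scores can be read as non-binding. The Z-score is calculated within each array and then averaged across arrays of one protein sequence at different concentrations or buffers and across linkers. Arrays, 3228 in all, were curated from the Consortium for Functional Glycomics database and kept only where the protein sequence was available.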
# Fuc(a1-2)Gal(b1-3)GlcNAc = molecular target: Fuc(a1-2)Gal(b1-3)GlcNAc
# Method in brief: as §1
# [1] = molecular target: Fuc(a1-2)Gal(b1-3)GlcNAc(b1-2)Man(a1-3)[Fuc(a1-2)Gal(b1-3)GlcNAc(b1-2)Man(a1-6)]Man(b1-4)GlcNAc(b1-4)GlcNAc
# Method in brief: as §1
# [2] = molecular target: Fuc(a1-2)Gal(b1-3)GlcNAc(b1-2)Man(a1-3)[Fuc(a1-2)Gal(b1-3)GlcNAc(b1-2)Man(a1-6)]Man(b1-4)GlcNAc(b1-4)[Fuc(a1-6)]GlcNAc
# Method in brief: as §1
# [3] = molecular target: Fuc(a1-2)Gal(b1-3)GlcNAc(b1-3)GalNAc
# Method in brief: as §1
# [4] = molecular target: Fuc(a1-2)Gal(b1-3)[Fuc(a1-4)]GlcNAc(b1-2)Man(a1-3)[Fuc(a1-2)Gal(b1-3)[Fuc(a1-4)]GlcNAc(b1-2)Man(a1-6)]Man(b1-4)GlcNAc(b1-4)[Fuc(a1-6)]GlcNAc(b1-4)[Fuc(a1-6)]GlcNAc
# Method in brief: as §1
# Fuc(a1-2)Gal(b1-4)GlcNAc = molecular target: Fuc(a1-2)Gal(b1-4)GlcNAc
# Method in brief: as §1
# [5] = molecular target: Fuc(a1-2)Gal(b1-4)[Fuc(a1-3)]GlcNAc(b1-2)Man(a1-3)[Fuc(a1-2)Gal(b1-4)[Fuc(a1-3)]GlcNAc(b1-2)Man(a1-6)]Man(b1-4)GlcNAc(b1-4)[Fuc(a1-6)]GlcNAc
# Method in brief: as §1
# Fuc(a1-2)Gal6S(b1-4)Glc = molecular target: Fuc(a1-2)Gal6S(b1-4)Glc
# Method in brief: as §1
# [6] = molecular target: Fuc(a1-2)[Gal(a1-3)]Gal(b1-3)GlcNAc(b1-3)GalNAc
# Method in brief: as §1
# [7] = molecular target: Fuc(a1-2)[Gal(a1-4)]Gal(b1-4)GlcNAc
# Method in brief: as §1
# [8] = molecular target: Fuc(a1-3)[Gal(b1-4)]GlcNAc(b1-2)Man
# Method in brief: as §1
# [9] = molecular target: Fuc(a1-3)[Gal(b1-4)]GlcNAc(b1-2)Man(a1-3)[Fuc(a1-3)[Gal(b1-4)]GlcNAc(b1-2)Man(a1-6)]Man(b1-4)GlcNAc(b1-4)GlcNAc
# Method in brief: as §1
# [10] = molecular target: Fuc(a1-3)[Gal(b1-4)]GlcNAc(b1-6)GalNAc
# Method in brief: as §1
# [11] = molecular target: Gal(a1-3)Gal(b1-3)GlcNAc(b1-2)Man
# Method in brief: as §1
# [12] = molecular target: Gal(a1-3)Gal(b1-4)GlcNAc(b1-6)GalNAc
# Method in brief: as §1
# [13] = molecular target: Gal(a1-3)[Gal(a1-4)]Gal(b1-4)GlcNAc
# Method in brief: as §1
# Gal(a1-4)Gal(b1-4)GlcNAc = molecular target: Gal(a1-4)Gal(b1-4)GlcNAc
# Method in brief: as §1
# Gal(b1-2)Gal = molecular target: Gal(b1-2)Gal
# Method in brief: as §1
# Gal(b1-4)GlcNAc = molecular target: Gal(b1-4)GlcNAc
# Method in brief: as §1
# [14] = molecular target: Gal(b1-4)GlcNAc(b1-3)Gal(b1-4)Glc
# Method in brief: as §1
# [15] = molecular target: Gal(b1-4)GlcNAc(b1-3)Gal(b1-4)GlcNAc(b1-2)Man(a1-3)[Gal(b1-4)GlcNAc(b1-3)Gal(b1-4)GlcNAc(b1-2)Man(a1-6)]Man(b1-4)GlcNAc(b1-4)GlcNAc
# Method in brief: as §1
# GalNAc(b1-3)Gal = molecular target: GalNAc(b1-3)Gal
# Method in brief: as §1
# [16] = molecular target: GalNAc(b1-3)Gal(a1-4)Gal(b1-4)GlcNAc(b1-3)Gal(b1-4)Glc
# Method in brief: as §1
# Glc(b1-4)Glc = molecular target: Glc(b1-4)Glc
# Method in brief: as §1
# [17] = molecular target: GlcA3S(b1-3)Gal(b1-4)GlcNAc(b1-3)Gal(b1-4)Glc
# Method in brief: as §1
# [18] = molecular target: GlcNAc(b1-2)[GlcNAc(b1-4)]Man(a1-3)[GlcNAc(b1-4)][GlcNAc(b1-2)Man(a1-6)]Man(b1-4)GlcNAc(b1-4)GlcNAc
# Method in brief: as §1
# GlcNAc(b1-3)Gal(b1-4)Glc = molecular target: GlcNAc(b1-3)Gal(b1-4)Glc
# Method in brief: as §1
# [19] = molecular target: GlcNAc(b1-3)Gal(b1-4)GlcNAc(b1-2)Man(a1-3)[GlcNAc(b1-3)Gal(b1-4)GlcNAc(b1-2)Man(a1-6)]Man(b1-4)GlcNAc(b1-4)[Fuc(a1-6)]GlcNAc
# Method in brief: as §1
# [20] = molecular target: GlcNAc(b1-3)Gal(b1-4)GlcNAc(b1-3)Gal(b1-4)GlcNAc(b1-2)Man(a1-3)[GlcNAc(b1-3)Gal(b1-4)GlcNAc(b1-3)Gal(b1-4)GlcNAc(b1-2)Man(a1-6)]Man(b1-4)GlcNAc(b1-4)[Fuc(a1-6)]GlcNAc
# Method in brief: as §1
# [21] = molecular target: GlcNAc(b1-3)Gal(b1-4)GlcNAc(b1-3)Gal(b1-4)GlcNAc(b1-3)Gal(b1-4)GlcNAc(b1-2)[GlcNAc(b1-3)Gal(b1-4)GlcNAc(b1-3)Gal(b1-4)GlcNAc(b1-3)Gal(b1-4)GlcNAc(b1-6)]Man(a1-6)[GlcNAc(b1-3)Gal(b1-4)GlcNAc(b1-3)Gal(b1-4)GlcNAc(b1-3)Gal(b1-4)GlcNAc(b1-2)Man(a1-3)]Man(b1-4)GlcNAc(b1-4)[Fuc(a1-6)]GlcNAc
# Method in brief: as §1
# Man(a1-2)Man(a1-3)Man = molecular target: Man(a1-2)Man(a1-3)Man
# Method in brief: as §1
# [22] = molecular target: Man(a1-3)[Man(a1-6)]Man(b1-4)GlcNAc(b1-4)GlcNAc
# Method in brief: as §1
# [23] = molecular target: Neu5Ac(a2-3)Gal(b1-3)GlcNAc(b1-3)GalNAc
# Method in brief: as §1
# [24] = molecular target: Neu5Ac(a2-3)Gal(b1-3)[Fuc(a1-4)]GlcNAc
# Method in brief: as §1
# [25] = molecular target: Neu5Ac(a2-3)Gal(b1-4)GlcNAc(b1-2)Man(a1-3)[Neu5Ac(a2-3)Gal(b1-4)GlcNAc(b1-2)Man(a1-6)]Man(b1-4)GlcNAc(b1-4)[Fuc(a1-6)]GlcNAc
# Method in brief: as §1
# [26] = molecular target: Neu5Ac(a2-3)Gal(b1-4)[Fuc(a1-3)]GlcNAc(b1-3)GalNAc
# Method in brief: as §1
# [27] = molecular target: Neu5Ac(a2-6)Gal(b1-4)GlcNAc(b1-2)Man
# Method in brief: as §1
# [28] = molecular target: Neu5Ac(a2-6)Gal(b1-4)GlcNAc(b1-2)Man(a1-3)[GlcNAc(b1-2)Man(a1-6)]Man(b1-4)GlcNAc(b1-4)GlcNAc
# Method in brief: as §1
# [29] = molecular target: Neu5Ac(a2-6)Gal(b1-4)GlcNAc(b1-2)Man(a1-3)[Neu5Ac(a2-6)Gal(b1-4)GlcNAc(b1-2)Man(a1-6)]Man(b1-4)GlcNAc(b1-4)GlcNAc
# Method in brief: as §1
# [30] = molecular target: Neu5Ac(a2-6)Gal(b1-4)GlcNAc(b1-2)Man(a1-6)Man(b1-4)GlcNAc(b1-4)GlcNAc
# Method in brief: as §1
# [31] = molecular target: Neu5Ac(a2-6)GlcNAc(b1-4)GlcNAc(b1-4)GlcNAc
# Method in brief: as §1
# [32] = molecular target: Neu5Ac(a2-8)Neu5Gc(a2-3)Gal(b1-4)GlcNAc
# Method in brief: as §1
# Neu5Gc(a2-3)Gal(b1-4)Glc = molecular target: Neu5Gc(a2-3)Gal(b1-4)Glc
# Method in brief: as §1
# Neu5Gc(a2-6)GalNAc = molecular target: Neu5Gc(a2-6)GalNAc
# Method in brief: as §1
# [33] = molecular target: Neu5Gc(a2-8)Neu5Gc(a2-3)Gal(b1-4)GlcNAc(b1-3)Gal(b1-4)GlcNAc
# Method in brief: as §1
binder,measurement,setting,value
PX14375D-bvu-513-34-513 (Bacteroides vulgatus) (protein) TEDTFWKDETDFNLALTSCYTPLKNALNGGYYGTRGVMLRIARADEVDFRNDISDVYTVNRFTNSNTNSLTQGMFYQFYNALYRTNSIMQKLEEKKEQFSTDFQNSVKGECLFIRGFYLFQLAKEFKDAPLRLTASQSPSTFPLAKSSQADIWAQAKEDLKTAASLLPITNKIGKPTQGAAYAALGKIYVYEENWQEAINVLEPLTQNPYTYKLVEDFNWNFDDTHENNAESIFELLIEDVGGTDLWGDGENINSTQSNTRPKEYAAAEVGGWYEANPTQQIMDIFWKEKDKDGNFDYRARCSVAWDYEGCTYYQRPFREVFAQDKWKTYWILKYQNWKTQKDEPAPPKSFINERAIRYADVLLMLAEAYMNKGALDTSIGYINQIRRRANLNDYSGPITKEGVFEDLVHQRAIEFFVEGERFYDLRRWGLLEQTLKTCDDTRYKNYQTGKSDNINKFNYFPIPAKELDTNPLCTPSEGW,glycan array binding signal (z-score),Fuc(a1-2)Gal,0.373
same,glycan array binding signal (z-score),Fuc(a1-2)Gal(b1-3)GlcNAc,-0.892
same,glycan array binding signal (z-score),[1],1.56
same,glycan array binding signal (z-score),[2],0.425
same,glycan array binding signal (z-score),[3],-0.35
same,glycan array binding signal (z-score),[4],2.03
same,glycan array binding signal (z-score),Fuc(a1-2)Gal(b1-4)GlcNAc,0.501
same,glycan array binding signal (z-score),[5],1.81
same,glycan array binding signal (z-score),Fuc(a1-2)Gal6S(b1-4)Glc,-0.059
same,glycan array binding signal (z-score),[6],-0.366
same,glycan array binding signal (z-score),[7],-0.107
same,glycan array binding signal (z-score),[8],2.96
same,glycan array binding signal (z-score),[9],-0.56
same,glycan array binding signal (z-score),[10],0.851
same,glycan array binding signal (z-score),[11],-0.81
same,glycan array binding signal (z-score),[12],0.081
same,glycan array binding signal (z-score),[13],2.92
same,glycan array binding signal (z-score),Gal(a1-4)Gal(b1-4)GlcNAc,0.227
same,glycan array binding signal (z-score),Gal(b1-2)Gal,-0.667
same,glycan array binding signal (z-score),Gal(b1-4)GlcNAc,0.126
same,glycan array binding signal (z-score),[14],-0.017
same,glycan array binding signal (z-score),[15],1.87
same,glycan array binding signal (z-score),GalNAc(b1-3)Gal,-0.306
same,glycan array binding signal (z-score),[16],0.403
same,glycan array binding signal (z-score),Glc(b1-4)Glc,0.371
same,glycan array binding signal (z-score),[17],-0.213
same,glycan array binding signal (z-score),[18],-0.188
same,glycan array binding signal (z-score),GlcNAc(b1-3)Gal(b1-4)Glc,-0.384
same,glycan array binding signal (z-score),[19],1.56
same,glycan array binding signal (z-score),[20],1.62
same,glycan array binding signal (z-score),[21],2.65
same,glycan array binding signal (z-score),Man(a1-2)Man(a1-3)Man,-1
same,glycan array binding signal (z-score),[22],0.478
same,glycan array binding signal (z-score),[23],-0.439
same,glycan array binding signal (z-score),[24],1.67
same,glycan array binding signal (z-score),[25],-0.211
same,glycan array binding signal (z-score),[26],1.33
same,glycan array binding signal (z-score),[27],-0.379
same,glycan array binding signal (z-score),[28],-0.096
same,glycan array binding signal (z-score),[29],-0.145
same,glycan array binding signal (z-score),[30],0.342
same,glycan array binding signal (z-score),[31],0.337
same,glycan array binding signal (z-score),[32],18.8
same,glycan array binding signal (z-score),Neu5Gc(a2-3)Gal(b1-4)Glc,-0.166
same,glycan array binding signal (z-score),Neu5Gc(a2-6)GalNAc,-0.168
same,glycan array binding signal (z-score),[33],-0.969
